The results in this text go back to PubChem BioAssay AID411 (National Center for Advancing Translational Sciences (NCATS), 2006).

Screen size: about 72,000 compounds; about 1,600 (2.2%) were called active. The sample as a whole holds a higher share of actives than the screen did. Values without a mark were called inactive. Calls follow the shape of the dose curve; as a rule, active = well fitted inhibition curve with a large enough effect; inconclusive = small, poorly fitted or top-dose-only effect; inactive = flat fitted curve, though single readings scatter.
% is scaled to controls: 0 for no effect and ±100 for the full control effect; potency is read from the fitted curve at half-maximal effect.

This test deals with Luciferin 4-monooxygenase (Photinus pyralis) (UniProt P08659). In words: qHTS Assay for Inhibitors of Firefly Luciferase. Also: nearly all actives have a fitted effect of over 40% in size. Particulars: purified firefly luciferase, luminescence, 8 min; series mostly up to 57.1 µM. The procedure: To aid in the interpretation of high-throughput screening (HTS) results derived from luciferase-based assays, we used quantitative HTS, an approach that defines the concentration-response behavior of each library sample, to profile the ATP-dependent luciferase from Photinus pyralis against more than 72 000 samples. Luciferase (PKLight, Cambrex Corporation) was assayed for its ability to generate light using ATP and luciferin as substrates. The ATP concentration in the assay (10 uM) was within the linear range of enzyme activity for the assay conditions used. See following reference for further details: [1] Auld DS, Southall NT, Jadhav A, Johnson RL, Diller DJ, Simeonov A, Austin CP, Inglese J. Characterization of chemical libraries for luciferase inhibitory activity. J Med Chem. 2008 Apr 24;51(8):2372-86. Auld DS, Zhang YQ, Southall NT, Rai G, Landsman M, Maclure J, Langevin D, Thomas CJ, Austin CP, Inglese J. A Basis for Reduced Chemical Library Inhibition of Firefly Luciferase Obtained from Directed Evolution. J. Med. Chem., 2009, 52 (5), pp 1450#1458 [3] Auld DS, Thorne N, Nguyen DT, Inglese J. A specific mechanism for nonspecific activation in reporter-gene assays. ACS Chem Biol. 2008 Aug 15;3(8):463-70. Auld DS, Thorne N, Maguire WF, Inglese J. Mechanism of PTC124 activity in cell-based luciferase assays of nonsense codon suppression. Proc Natl Acad Sci U S A. 2009 Mar 3;106(9):3585-90. Inglese J, Auld DS, Jadhav A, Johnson RL, Simeonov A, Yasgar A, Zheng W, Austin CP. Quantitative high-throughput screening: a titration-based approach that efficiently identifies biological activities in large chemical libraries. Proc Natl Acad Sci U S A. 2006 Aug 1;103(31):11473-8.
Sequence of Luciferin 4-monooxygenase (Photinus pyralis) (P08659 whole entry, looked up): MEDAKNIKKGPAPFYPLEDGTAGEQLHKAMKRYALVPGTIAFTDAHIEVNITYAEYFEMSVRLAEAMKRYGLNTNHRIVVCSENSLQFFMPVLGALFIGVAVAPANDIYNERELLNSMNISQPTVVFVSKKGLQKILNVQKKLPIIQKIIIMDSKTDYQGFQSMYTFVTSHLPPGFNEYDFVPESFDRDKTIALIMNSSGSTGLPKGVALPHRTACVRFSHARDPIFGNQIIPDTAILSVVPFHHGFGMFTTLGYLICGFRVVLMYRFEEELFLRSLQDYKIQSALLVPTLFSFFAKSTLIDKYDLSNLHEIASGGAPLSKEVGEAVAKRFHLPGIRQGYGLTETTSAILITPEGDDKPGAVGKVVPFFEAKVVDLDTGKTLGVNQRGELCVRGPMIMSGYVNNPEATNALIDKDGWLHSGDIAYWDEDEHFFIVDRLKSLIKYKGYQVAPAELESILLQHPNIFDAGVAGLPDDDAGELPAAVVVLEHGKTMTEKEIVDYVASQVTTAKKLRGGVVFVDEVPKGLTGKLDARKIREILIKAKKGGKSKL
Four uL of substrate mix (final concentration, 50 mM imidazole pH 7.2, 50 mM KCl, 7 mM MgCl2, 10 uM ATP, 0.01% Tween 20, 0.05% BSA) was dispensed into white 1536 well plates. Twenty-three nL of compound was delivered by a pin tool and 2 uL of luciferase detector mix (PKLight, Cambrex) was added. Following 8-minute incubation at ambient temperature, luminescence was measured by a ViewLux (Perkin Elmer) at 5 seconds exposure/plate.
(Quantitative high-throughput screening tests each substance at several concentrations.)
For `COc1ccc(NC(=O)Nc2cccc3cccnc23)cc1`, the Potency is 5.01 µM (active). On to `CC[C@]1(O)C(=O)OCc2c1cc1n(c2=O)Cc2cc3ccccc3nc2-1`, for which the activity change, negative = inhibition is 1.26% [at 11.4 µM]. Turning to `Cc1cccc([C@H](C)c2cnc[nH]2)c1C`, the activity change, negative = inhibition entry is “inactive”. For `c1ccc(CN2CC[C@@]3(CCCNC3)C2)cc1`, the activity change, negative = inhibition was 0.194% [at 11.4 µM].

With `CC(C)(c1ccc(OC[C@@H]2CO2)cc1)c1ccc(OC[C@H]2CO2)cc1`, the activity change, negative = inhibition result is “inactive”.
